In PubChem BioAssay AID1159580 (chemical genetic matrix, 2015):
Where “and” joins values, the source holds several entries; their conditions need not be identical. Identical values can stand only once. About 2,000 (36%) of roughly 5,500 compounds were called active. About 18% were inconclusive and are not listed. No stated cut-off is given here; in the data, active means normalized growth mostly below about 0.91 (no sharp cut-off); inconclusive means no clear call, values can overlap the other calls; inactive means mostly above about 0.92. The list shows a part of the results.

Experiment: chemical genetic growth profiling, strain panel (AID 1159580);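 further: tested at 20 µM; growth read once vehicle control cultures reached saturation at 30 °C; 1 = growth at the plate median or of vehicle wells; lower values mean less growth of the strain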
Conditions: S. cerevisiae deletion strains, growth OD

Measured: normalized growth

Clc1cccc(Cl)c1NC1=NCCN1
inactive: locus YAL021C, strain ccr4, hits give low values 0.973 | locus YAL026C, strain drs2, hits give low values 1.01 | locus YAL030W, strain snc1, hits give low values 0.993 | locus YAL040C, strain CLN3, hits give low values 0.999 | locus YBL061C, strain skt5, hits give low values 0.972 | locus YBR009C, strain hhf1, hits give low values 1 | locus YBR021W, strain FUR4, hits give low values 1.03 | locus YBR023C, strain chs3, hits give low values 0.983 | locus YBR171W, strain sec66, hits give low values 0.977 | locus YBR229C, strain ROT2, hits give low values 0.999 | locus YBR231C, strain swc5, hits give low values 0.998 | locus YBR279W, strain paf1, hits give low values 1.01 | locus YCL011C, strain gbp2, hits give low values 0.96 | locus YCL016C, strain dcc1, hits give low values 0.962 | locus YCL029C, strain bik1, hits give low values 1.02 | locus YCL061C, strain MRC1, hits give low values 0.989 | locus YCL069W, strain vba3, hits give low values 0.991 | locus YCR088W, strain abp1, hits give low values 0.992 | locus YDL005C, strain med2, hits give low values 0.996 | locus YDL035C, strain GPR1, hits give low values 1.02 | locus YDL040C, strain nat1, hits give low values 1.01 | locus YDL074C, strain BRE1, hits give low values 1.03 | locus YDL101C, strain DUN1, hits give low values 1.02 | locus YDL134C, strain PPH21, hits give low values 1.01 | locus YDL185W, strain tfp1, hits give low values 1.01 | locus YDL192W, strain arf1, hits give low values 1.02 | locus YDR001C, strain nth1, hits give low values 0.972 | locus YDR069C, strain doa4, hits give low values 0.992 | locus YDR101C, strain arx1, hits give low values 1.03 | locus YDR137W, strain rgp1, hits give low values 0.959 | locus YDR150W, strain NUM1, hits give low values 1.01 | locus YDR159W, strain sac3, hits give low values 1.01 | locus YDR162C, strain NBP2, hits give low values 1.01 | locus YDR195W, strain ref2 0.994 | locus YDR297W, strain sur2, hits give low values 0.98 | locus YDR318W, strain mcm21, hits give low values 1.02 | locus YDR334W, strain swr1, hits give low values 0.954 | locus YDR335W, strain msn5, hits give low values 0.973 | locus YDR388W, hits give low values 1.01 | locus YDR392W, strain spt3, hits give low values 0.904 | locus YDR502C, strain sam2, hits give low values 1.03 | locus YEL003W, strain gim4, hits give low values 0.984 | locus YEL037C, strain rad23, hits give low values 0.999 | locus YEL061C, strain CIN8 (second series), hits give low values 0.988 | locus YEL061C, strain CIN8, hits give low values 1.01 | locus YER002W, strain NOP16, hits give low values 0.99 | locus YER015W, strain faa2, hits give low values 1 | locus YER016W, strain bim1, hits give low values 0.996 | locus YER110C, hits give low values 1.02 | locus YER111C, strain swi4, hits give low values 0.993 | locus YER155C, strain BEM2 (second series), hits give low values 1 | locus YER155C, strain BEM2, hits give low values 1.01 | locus YER167W, strain BCK2, hits give low values 1.01 | locus YFR010W, strain ubp6, hits give low values 0.998 | locus YGL078C, strain dbp3, hits give low values 1.03 | locus YGL086W, strain mad1, hits give low values 1.06 | locus YGL167C, strain pmr1, hits give low values 0.991 | locus YGL173C, strain kem1, hits give low values 0.985 | locus YGL227W, strain vid30, hits give low values 0.992 | locus YGL240W, strain doc1, hits give low values 0.995 | locus YGL248W, strain PDE1, hits give low values 1.03 | locus YGL253W, strain hxk2, hits give low values 0.963 | locus YGR135W, strain pre9, hits give low values 1.04 | locus YGR229C, strain SMI1, hits give low values 0.992 | locus YGR252W, strain gcn5, hits give low values 1.05 | locus YHR013C, strain ard1, hits give low values 0.965 | locus YHR027C, strain rpn1, hits give low values 0.98 | locus YHR030C, strain SLT2, hits give low values 1.01 and 0.969 | locus YHR079C, strain IRE1 (second series), hits give low values 1.02 | locus YHR079C, strain IRE1, hits give low values 0.98 | locus YHR094C, strain hxt1, hits give low values 1.02 | locus YHR129C, strain ARP1, hits give low values 1.01 | locus YHR142W, strain chs7, hits give low values 0.932 | locus YHR200W, strain rpn10, hits give low values 1.02 | locus YIL066C, strain RNR3, hits give low values 1.01 | locus YIL073C, strain SPO22, hits give low values 1.07 | locus YIL125W, strain kgd1, hits give low values 1.02 | locus YIR030C, strain dcg1, hits give low values 1.01 | locus YJL092W, strain hpr5, hits give low values 0.994 | locus YJL095W, strain BCK1 (second series), hits give low values 0.983 | locus YJL095W, strain BCK1, hits give low values 1.04 and 0.975 | locus YJL115W, strain asf1, hits give low values 0.969 | locus YJL129C, strain trk1, hits give low values 0.97 | locus YJL134W, strain LCB3, hits give low values 1.01 | locus YJL154C, strain vps35, hits give low values 0.972 | locus YJL164C, strain tpk1, hits give low values 0.996 | locus YJL166W, strain qcr8, hits give low values 0.953 | locus YJL168C, strain set2, hits give low values 1.02 | locus YJL187C, strain SWE1 (second series), hits give low values 1.03 | locus YJL187C, strain SWE1, hits give low values 1 | locus YJR043C, strain POL32, hits give low values 1.03 | locus YJR066W, strain TOR1, hits give low values 0.996 | locus YJR075W, strain HOC1, hits give low values 1.01 | locus YKL009W, strain mrt4, hits give low values 1.02 | locus YKL068W, hits give low values 1 | locus YKL085W, strain MDH1 (second series), hits give low values 1.06 | locus YKL085W, strain MDH1, hits give low values 1.06 | locus YKL160W, strain elf1, hits give low values 0.951 | locus YKL190W, strain CNB1, hits give low values 1.01 | locus YKR001C, strain vps1, hits give low values 1.01 | locus YKR026C, strain gcn3, hits give low values 0.986 | locus YKR091W, strain srl3, hits give low values 0.982 | locus YLL001W, strain dnm1, hits give low values 0.933 | locus YLL026W, hits give low values 0.986 | locus YLL041C, strain sdh2, hits give low values 1 | locus YLR027C, strain aat2, hits give low values 1.01 | locus YLR039C, strain RIC1, hits give low values 1.01 | locus YLR058C, strain SHM2, hits give low values 1.02 | locus YLR102C, strain apc9, hits give low values 1.01 | locus YLR113W, strain HOG1, hits give low values 0.951 | locus YLR221C, strain rsa3, hits give low values 0.944 | locus YLR258W, strain gsy2, hits give low values 0.985 | locus YLR262C, strain YPT6 (second series), hits give low values 0.974 | locus YLR262C, strain YPT6, hits give low values 0.982 | locus YLR268W, strain sec22, hits give low values 1.02 | locus YLR320W, strain mms22, hits give low values 0.944 | locus YLR330W, strain CHS5, hits give low values 1.01 | locus YLR342W, strain FKS1 (second series), hits give low values 1.01 | locus YLR342W, strain FKS1, hits give low values 0.995 | locus YLR357W, strain rsc2, hits give low values 0.974 | locus YLR370C, strain arc18, hits give low values 0.968 | locus YLR371W, strain rom2, hits give low values 1.01 | locus YLR384C, strain iki3, hits give low values 0.988 | locus YLR418C, strain cdc73, hits give low values 1.05 | locus YML016C, strain PPZ1, hits give low values 1 | locus YML032C, strain rad52, hits give low values 1.02 | locus YML120C, strain ndi1, hits give low values 0.941 | locus YML124C, strain tub3, hits give low values 1.01 | locus YMR058W, strain fet3, hits give low values 0.99 | locus YMR078C, strain ctf18, hits give low values 1.01 | locus YMR125W, strain sto1, hits give low values 0.958 | locus YMR129W, hits give low values 0.999 | locus YMR205C, strain PFK2, hits give low values 0.947 | locus YMR223W, strain ubp8, hits give low values 1.04 | locus YMR231W, strain pep5, hits give low values 0.999 | locus YMR263W, strain SAP30, hits give low values 0.988 | locus YMR307W, strain GAS1, hits give low values 1.09 | locus YNL067W, strain RPL9B, hits give low values 1.05 | locus YNL071W, strain lat1, hits give low values 0.993 | locus YNL175C, strain NOP13, hits give low values 1.01 | locus YNL183C, strain NPR1, hits give low values 0.926 | locus YNL197C, strain WHI3, hits give low values 0.999 | locus YNL209W, strain ssb2, hits give low values 0.991 | locus YNL224C, strain SQS1, hits give low values 1 | locus YNL233W, strain BNI4, hits give low values 1.02 | locus YNL248C, strain rpa49, hits give low values 0.995 | locus YNL250W, strain rad50, hits give low values 1.02 | locus YNL271C, strain bni1, hits give low values 1.02 | locus YNL298W, strain CLA4, hits give low values 1.02 | locus YNL307C, strain MCK1, hits give low values 1.02 | locus YNL322C, strain KRE1 (second series), hits give low values 0.982 | locus YNR049C, strain mso1, hits give low values 0.981 | locus YNR052C, strain pop2, hits give low values 1.02 | locus YOL006C, strain TOP1, hits give low values 1.18 | locus YOL012C, strain htz1 0.754 | locus YOL147C, strain pex11, hits give low values 1.02 | locus YOR001W, strain rrp6, hits give low values 1.04 | locus YOR061W, strain CKA2, hits give low values 1.01 | locus YOR069W, strain VPS5, hits give low values 1.01 | locus YOR070C, strain gyp1, hits give low values 0.996 | locus YOR080W, strain dia2, hits give low values 0.979 | locus YOR083W, strain WHI5 (second series), hits give low values 0.997 | locus YOR083W, strain WHI5, hits give low values 0.957 | locus YOR106W, strain vam3, hits give low values 0.944 | locus YOR136W, strain idh2, hits give low values 1.03 | locus YOR144C, strain elg1, hits give low values 1.01 | locus YOR184W, strain ser1, hits give low values 1.03 | locus YOR231W, strain MKK1, hits give low values 0.989 | locus YOR265W, strain rbl2, hits give low values 1 | locus YOR270C, strain vph1, hits give low values 0.939 | locus YOR290C, strain snf2, hits give low values 0.939 | locus YOR316C, strain cot1, hits give low values 1.02 | locus YPL051W, strain arl3, hits give low values 0.991 | locus YPL055C, strain LGE1, hits give low values 1.04 | locus YPL078C, strain atp4, hits give low values 0.954 | locus YPL106C, strain sse1, hits give low values 0.94 | locus YPL240C, strain hsp82, hits give low values 1 | locus YPL256C, strain CLN2, hits give low values 0.993 | locus YPR119W, strain clb2, hits give low values 1.02 | locus YPR141C, strain kar3, hits give low values 1.01 | locus YPR163C, strain tif3, hits give low values 1.01 | locus YPR167C, strain met16, hits give low values 1.01 | strain wtn01, hits give low values 1.04
